Experiments:
Type in all cases: functional
Plasmodium falciparum [1] = experiment: GSK_TCMDC: Inhibition of Plasmodium falciparum 3D7 in whole red blood cells, using parasite LDH activity as an index of growth. Test compounds present at 2uM
Plasmodium falciparum [2] = experiment: GSK_TCMDC: Inhibition of Plasmodium falciparum Dd2 in whole red blood cells, using parasite LDH activity as an index of growth. Test compounds present at 2uM
HepG2 = experiment: GSK_TCMDC: Percent inhibition of human HepG2 cell line. Test compounds present at 10uM.

Row | SMILES | Inhibition (Plasmodium falciparum [1]) [%] | Inhibition (Plasmodium falciparum [2]) [%] | Inhibition (HepG2) [%]
1 | Cc1nc(-c2nc(NCc3ccncc3)ncc2-c2ccsc2)sc1C | 91 | 83 | 8
2 | Cl.O=C(Nc1ccc2c(c1)CNCC2)c1ccc(-c2ccc(Cl)cc2)cc1 | 96 | 28 | 52
3 | CC(C)n1cc2c(ccc3nc(N)nc(N)c32)n1 | 92 | 0 | 65
4 | CCNc1cc(C(=O)N[C@@H](Cc2cccc(F)c2)[C@H](O)CNC(C)CCCC(C)C)cc(N2CCCCS2(=O)=O)c1.Cl (some centres not stated) | 98 | 97 | 0
5 | COc1ccc(C=CC(=O)Nc2ccc(N3CCCC3)cc2)cc1.Cl | 81 | 9 | 0
6 | O=C(NCC1CCC(C(=O)NCc2cccc(C(F)(F)F)c2)CC1)c1ccc(O)c(-c2ccc(Cl)c(Cl)c2)c1 (configuration not stated) | 98 | 41 | 5
7 | COc1ccc(-c2cccc(NC(=O)c3ccc(F)cc3)c2)cc1CNC(C)C.O=C(O)C(F)(F)F | 83 | 9 | 32
8 | O=C(/C=C/c1ccc(Cl)c(Cl)c1)NCCCCCN1CCC(C(=O)Nc2ccc3c(c2)OCO3)CC1 | 92 | 0 | 18
9 | Cc1ccc2ncc(Cl)c(CCN3CCC(NCc4ccc5c(n4)NC(=O)CS5)CC3)c2n1.Cl | 90 | 12 | 13
10 | CN(C)/C(=N/C(=N)Nc1ccc(Cl)cc1)NCCCCCCN/C(=N\C(=N)Nc1ccc(Cl)cc1)N(C)C | 97 | 98 | 11
11 | CCCc1cc(NCC)nc(Nc2ccc(F)cc2)n1 | 86 | 36 | 16
12 | O=C(Nc1ccc(Cn2ncc(N3CCCNCC3)c(Cl)c2=O)cc1)Nc1ccc(F)cc1[N+](=O)[O-] | 90 | 0 | 11
13 | O=C(Cc1ccccc1)NC(c1ccco1)c1cc(Cl)c2cccnc2c1O (configuration not stated) | 89 | 93 | 44
14 | CCc1c(CCNCCCCCCNCCc2ccc(Br)cc2)ccc(OC)c1OC.Cl | 99 | 14 | 100
15 | Cc1cc2ccc(/C=C/C(=O)NC3CCC(CCN4CCc5ccc(C#N)cc5CC4)CC3)cc2[nH]1.Cl (configuration not stated) | 84 | 56 | 19
16 | CN1CCN(c2cc3c(cc2Br)CCN3C(=O)Nc2ccc(-c3cnc4ccccc4c3)cc2)CC1 | 99 | 79 | 100
17 | CN(CCCCCN1CCC(NC(=O)Nc2ccc(Oc3ccccc3)cc2)C1)C(=O)/C=C/c1ccc(Cl)c(Cl)c1 (configuration not stated) | 98 | 14 | 50
18 | Cc1n[nH]c(C)c1C1CCN(CC2CCC(NC(=O)/C=C/c3ccc(Cl)c(Cl)c3)CC2)CC1 (configuration not stated) | 100 | 53 | 15
19 | COc1cc2nc(NCCCO)nc(Nc3ccc(Oc4ccccc4)cc3)c2cc1OC | 100 | 100 | 24
20 | O=C(Nc1ccc(OC2CCN(Cc3ccc(F)cc3)C2)c(Cl)c1)c1ccco1.O=C(O)C(F)(F)F (configuration not stated) | 96 | 97 | 9
21 | COc1ccc(NC(=O)c2ccc(NC(=O)c3ccc(Cl)cc3)cc2)cc1N1CCN(C)CC1 | 98 | 40 | 23
22 | Cc1nn(CC(C)C)c2sc(C(=O)Nc3nc(-c4ccccn4)cs3)cc12 | 96 | 67 | 29
23 | CN1CCC(NCc2ccc(-c3cnc(NCc4ccccc4)nc3)cc2)CC1.O=C(O)C(F)(F)F | 91 | 64 | 23
24 | C[C@@H](Nc1nc(NCc2ccccc2)c2sccc2n1)c1ccccc1 | 91 | 75 | 31
25 | CC(C)NCc1cccc(-c2ccc(-c3nc4cc(C(F)(F)F)ccc4[nH]3)cc2)c1.O=C(O)C(F)(F)F | 99 | 96 | 7
26 | COc1ccc2nc(-c3cc(-c4ccc(NC(=O)CN5CCOCC5)cc4)cnc3N)[nH]c2c1 | 100 | 72 | 52
27 | O=C(CSc1ccccn1)Nc1c(F)cccc1F | 88 | 0 | 0
28 | CC(C)CN1CCN(CCNc2c3ccccc3nc3ccccc23)CC1 | 97 | 79 | 26
29 | COc1cc(NC(=O)c2cccc([N+](=O)[O-])c2)cc(S(=O)(=O)c2ccc(Cl)cc2)c1 | 88 | 23 | 0

Source: ChEMBL document CHEMBL1157539, “Thousands of chemical starting points for antimalarial lead identification” (Nature, 2010)
